The results in this text go back to PubChem BioAssay (EPA / NIEHS).

Activity calls are given as the source filed them. The calls were made as follows: active = hit-call score of the fitted dose curve at least 0.9, where 1 is the maximum; inactive = score below 0.9.

Read-out in assay [1]: CFLAR gene, CFLAR (gene 8837)
Nature of the assay: LTEA_HepaRG_CFLAR: Life Technologies and Expression Analysis (LTEA) Assay for CFLAR gene using HepaRG (AID 2283455). The conditions noted are these: mRNA level, 48 h; actives raise or lower the signal. In a few lines:
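HepaRG cells were plated for 48 h, switched to serum-free induction medium, then exposed in duplicate for 48 h to 8 concentrations (top 100 uM, half-log steps, 0.5% DMSO). CFLAR mRNA was measured by qRT-PCR, normalized to ACTB, GAPDH and POLR2A.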

Read-out in assay [2]: Forkhead box O1 (FOXO1), FOXO1 (gene 2308)
Nature of the assay: LTEA_HepaRG_FOXO1: Life Technologies and Expression Analysis (LTEA) Assay for Forkhead box O1 (FOXO1) using HepaRG (AID 2283456). Particulars: mRNA level, 48 h; actives raise or lower the signal. In a few lines: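 Differentiated human HepaRG cells in serum-free induction medium were exposed in duplicate for 48 h to eight half-log concentrations (top 100 uM, 0.5% DMSO). FOXO1 mRNA was measured by TaqMan qRT-PCR, normalised to ACTB, GAPDH and POLR2A, and fitted bidirectionally against DMSO.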

Read-out in assay [3]: growth arrest and DNA damage 45 (GADD45A), GADD45A (gene 1647)
In words: LTEA_HepaRG_GADD45A: Life Technologies and Expression Analysis (LTEA) Assay for growth arrest and DNA damage 45 (GADD45A) using HepaRG (AID 2283458). Particulars: mRNA level, 48 h; actives raise or lower the signal. In outline: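 Differentiated HepaRG cells exposed 48 h in serum-free induction medium to 8 concentrations, top 100 uM in half-log steps, 0.5% DMSO. GADD45A mRNA quantified by qRT-PCR, normalized to ACTB, GAPDH and POLR2A; bidirectional fit versus DMSO.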

Read-out in assay [4]: Forkhead box O3 (FOXO3), FOXO3 (gene 2309)
Nature of the assay: LTEA_HepaRG_FOXO3: Life Technologies and Expression Analysis (LTEA) Assay for Forkhead box O3 (FOXO3) using HepaRG (AID 2283459). Particulars: mRNA level, 48 h; actives raise or lower the signal. In a few lines:
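Differentiated human HepaRG cells in serum-free induction medium were exposed in duplicate for 48 h to eight half-log concentrations up to 100 uM in 0.5% DMSO. FOXO3 mRNA was quantified by qRT-PCR, normalized to ACTB, GAPDH and POLR2A, with bidirectional fitting versus DMSO.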

Read-out in assay [5]: ABC Transporter (ABCB1), ABCB1 (gene 5243)
Nature of the assay: LTEA_HepaRG_ABCB1: Life Technologies and Expression Analysis (LTEA) Assay for ABC Transporter (ABCB1) using HepaRG (AID 2283460). Particulars: mRNA level, 48 h; actives raise or lower the signal. In a few lines: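 Differentiated human HepaRG cells, plated 48 h then switched to serum-free induction medium, were exposed in duplicate to eight half-log concentrations up to 100 uM in 0.5% DMSO for 48 h. ABCB1 mRNA was measured by TaqMan qRT-PCR, normalized to ACTB/GAPDH/POLR2A.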

Read-out in assay [6]: growth arrest and DNA damage 45 (GADD45B), GADD45B (gene 4616)
In words: LTEA_HepaRG_GADD45B: Life Technologies and Expression Analysis (LTEA) Assay for growth arrest and DNA damage 45 (GADD45B) using HepaRG (AID 2283461). The conditions noted are these: mRNA level, 48 h; actives raise or lower the signal. In a few lines:
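Human HepaRG monolayers receive chemicals for 48 h at eight half-log concentrations, highest 100 uM, in 0.5% DMSO. Expression is measured by TaqMan qRT-PCR and normalized to ACTB, GAPDH and POLR2A.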

Read-out in assay [7]: ABC Transporter (ABCC3), ABCC3 (gene 8714)
In words: LTEA_HepaRG_ABCC3: Life Technologies and Expression Analysis (LTEA) Assay for ABC Transporter (ABCC3) using HepaRG (AID 2283462). The conditions noted are these: mRNA level, 48 h; actives raise or lower the signal. In outline:
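Transcriptional change of ABCC3 in HepaRG after 48 h treatment, determined by qRT-PCR normalized to endogenous controls. Concentrations spanned eight half-log steps to 100 uM in 0.5% DMSO.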

Read-out in assay [8]: ABC Transporter (ABCB11), ABCB11 (gene 8647)
Nature of the assay: LTEA_HepaRG_ABCB11: Life Technologies and Expression Analysis (LTEA) Assay for ABC Transporter (ABCB11) using HepaRG (AID 2283463). The conditions noted are these: mRNA level, 48 h; actives raise or lower the signal. In outline:
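Differentiated human HepaRG cells were exposed for 48 h in serum-free induction medium to eight half-log concentrations up to 100 uM in 0.5% DMSO. ABCB11 mRNA was quantified by qRT-PCR, normalized to ACTB, GAPDH and POLR2A, and fitted bidirectionally versus DMSO.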

Read-out in assay [9]: ABC Transporter (ABCC2), ABCC2 (gene 1244)
In words: LTEA_HepaRG_ABCC2: Life Technologies and Expression Analysis (LTEA) Assay for ABC Transporter (ABCC2) using HepaRG (AID 2283464). Particulars: mRNA level, 48 h; actives raise or lower the signal. In outline:
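After plating and 48 h culture, HepaRG medium is replaced with serum-free induction medium and chemicals are added (8 concentrations, max 100 uM, 0.5% DMSO) for 48 h. Total RNA then undergoes qRT-PCR for ABCC2 with housekeeping normalization.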

Read-out in assay [10]: Broad substrate specificity ATP-binding cassette transporter ABCG2 (Homo sapiens) (UniProt Q9UNQ0)
Nature of the assay: LTEA_HepaRG_ABCG2: Life Technologies and Expression Analysis (LTEA) Assay for ABC Transporter (ABCG2) using HepaRG (AID 2283465). Particulars: mRNA level, 48 h; actives raise or lower the signal. In outline:
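Differentiated HepaRG cells in serum-free induction medium were exposed for 48 h, in duplicate, to eight half-log concentrations up to 100 uM in 0.5% DMSO. ABCG2 mRNA was measured by TaqMan qRT-PCR, normalized to ACTB, GAPDH and POLR2A, and fitted bidirectionally versus DMSO.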

Read-out in assay [11]: ATP-citrate lyase (ACLY), ACLY (gene 47)
Nature of the assay: LTEA_HepaRG_ACLY: Life Technologies and Expression Analysis (LTEA) Assay for ATP-citrate lyase (ACLY) using HepaRG (AID 2283466). The conditions noted are these: mRNA level, 48 h; actives raise or lower the signal. In a few lines:
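Differentiated human HepaRG cells in serum-free induction medium exposed 48 h, in duplicate, to eight half-log concentrations from 100 uM top in 0.5% DMSO; ACLY mRNA measured by qRT-PCR, normalized to ACTB, GAPDH, POLR2A, fitted bidirectionally versus DMSO.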

Read-out in assay [12]: Peroxisomal acyl-coenzyme A oxidase 1 (ACOX1) gene, ACOX1 (gene 51)
Nature of the assay: LTEA_HepaRG_ACOX1: Life Technologies and Expression Analysis (LTEA) Assay for Peroxisomal acyl-coenzyme A oxidase 1 (ACOX1) gene using HepaRG (AID 2283467). The conditions noted are these: mRNA level, 48 h; actives raise or lower the signal. In outline: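 Differentiated human HepaRG cells were exposed in duplicate for 48 h in serum-free induction medium to eight half-log concentrations up to 100 uM in 0.5% DMSO. ACOX1 mRNA was then quantified by TaqMan qRT-PCR, normalized to ACTB, GAPDH and POLR2A.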

Read-out in assay [13]: Alkaline Phosphatase, Placental (ALPP) gene, ALPP (gene 250)
Nature of the assay: LTEA_HepaRG_ALPP: Life Technologies and Expression Analysis (LTEA) Assay for Alkaline Phosphatase, Placental (ALPP) gene using HepaRG (AID 2283468). Particulars: mRNA level, 48 h; actives raise or lower the signal. In outline: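 Using human liver HepaRG cells, chemicals are tested in duplicate over 48 h at half-log concentrations topping at 100 uM; phenobarbital 1 mM serves as induction control. ALPP mRNA change by qRT-PCR, bidirectional fit against vehicle.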

Read-out in assay [14]: Bcl-2 (BAD) gene, BAD (gene 572)
Nature of the assay: LTEA_HepaRG_BAD: Life Technologies and Expression Analysis (LTEA) Assay for Bcl-2 (BAD) gene using HepaRG (AID 2283469). Particulars: mRNA level, 48 h; actives raise or lower the signal. In outline: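 Differentiated human HepaRG cells in serum-free induction medium were exposed in duplicate for 48 h to eight concentrations (top 100 uM, half-log steps, 0.5% DMSO). BAD mRNA was quantified by qRT-PCR normalised to ACTB, GAPDH and POLR2A, with bidirectional fitting versus DMSO.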

Read-out in assay [15]: Bcl-2 (BAX) gene, BAX (gene 581)
In words: LTEA_HepaRG_BAX: Life Technologies and Expression Analysis (LTEA) Assay for Bcl-2 (BAX) gene using HepaRG (AID 2283470). Particulars: mRNA level, 48 h; actives raise or lower the signal. In outline:
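Differentiated HepaRG cells exposed 48 h in serum-free induction medium, eight half-log concentrations from 100 uM, in duplicate, 0.5% DMSO vehicle. BAX mRNA by TaqMan qRT-PCR, normalised to ACTB, GAPDH and POLR2A.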

Read-out in another assay: BCL2L11 (gene 10018)
Nature of the assay: LTEA_HepaRG_BCL2L11: Life Technologies and Expression Analysis (LTEA) Assay for Bcl-2 (BCL2L11) gene using HepaRG (AID 2283473). The conditions noted are these: mRNA level, 48 h; actives raise or lower the signal. In outline:
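Human hepatic HepaRG cultures are treated 48 h with test chemicals (maximum 100 uM, 0.5% DMSO vehicle). Expression of BCL2L11 is measured by qRT-PCR against ACTB, GAPDH and POLR2A, with activity in either direction scored relative to vehicle.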

Read-out in assay [16]: Apolipoprotein A-V (APOA5) gene, APOA5 (gene 116519)
In words: LTEA_HepaRG_APOA5: Life Technologies and Expression Analysis (LTEA) Assay for Apolipoprotein A-V (APOA5) gene using HepaRG (AID 2283474). The conditions noted are these: mRNA level, 48 h; actives raise or lower the signal. In outline:
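Concentration-response of APOA5 expression in HepaRG: eight half-log doses to 100 uM, 48 h, qRT-PCR normalized to ACTB/GAPDH/POLR2A, bidirectional fitting with 0.5% DMSO as baseline.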

Read-out in assay [17]: adenosine kinase (ADK) gene, ADK (gene 132)
Nature of the assay: LTEA_HepaRG_ADK: Life Technologies and Expression Analysis (LTEA) Assay for adenosine kinase (ADK) gene using HepaRG (AID 2283471). The conditions noted are these: mRNA level, 48 h; actives raise or lower the signal. In outline: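 Following 48 h exposure of HepaRG cells in 0.5% DMSO (top concentration 100 uM, duplicate wells), ADK mRNA induction or suppression was measured by qRT-PCR, normalised to ACTB/GAPDH/POLR2A, and fitted bidirectionally relative to vehicle.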

Read-out in assay [18]: Alpha-fetoprotein (AFP) gene, AFP (gene 174)
Nature of the assay: LTEA_HepaRG_AFP: Life Technologies and Expression Analysis (LTEA) Assay for Alpha-fetoprotein (AFP) gene using HepaRG (AID 2283472). Particulars: mRNA level, 48 h; actives raise or lower the signal. In a few lines:
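Differentiated human HepaRG cells exposed 48 h in serum-free induction medium, 8-point half-log series from 100 uM in 0.5% DMSO, duplicate. AFP mRNA by qRT-PCR, normalized to ACTB, GAPDH, POLR2A; bidirectional fit vs DMSO.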

The nature of assay [19]: CEETOX_H295R_TESTO: CeeTox H295R High-throughput Steroidogenesis Assay for Testosterone (TESTO) (AID 2283457).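 Also: cells exposed to chemicals for 48 h before medium collection.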 Particulars: actives raise or lower the signal. In a few lines:
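Steroidogenesis in H295R cells following OECD 456 with minor changes; 48 h exposure. Medium testosterone by HPLC-MS/MS, DMSO as baseline, with MTT viability run in parallel.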

Sequence of Broad substrate specificity ATP-binding cassette transporter ABCG2 (Homo sapiens) (Q9UNQ0 whole entry, looked up): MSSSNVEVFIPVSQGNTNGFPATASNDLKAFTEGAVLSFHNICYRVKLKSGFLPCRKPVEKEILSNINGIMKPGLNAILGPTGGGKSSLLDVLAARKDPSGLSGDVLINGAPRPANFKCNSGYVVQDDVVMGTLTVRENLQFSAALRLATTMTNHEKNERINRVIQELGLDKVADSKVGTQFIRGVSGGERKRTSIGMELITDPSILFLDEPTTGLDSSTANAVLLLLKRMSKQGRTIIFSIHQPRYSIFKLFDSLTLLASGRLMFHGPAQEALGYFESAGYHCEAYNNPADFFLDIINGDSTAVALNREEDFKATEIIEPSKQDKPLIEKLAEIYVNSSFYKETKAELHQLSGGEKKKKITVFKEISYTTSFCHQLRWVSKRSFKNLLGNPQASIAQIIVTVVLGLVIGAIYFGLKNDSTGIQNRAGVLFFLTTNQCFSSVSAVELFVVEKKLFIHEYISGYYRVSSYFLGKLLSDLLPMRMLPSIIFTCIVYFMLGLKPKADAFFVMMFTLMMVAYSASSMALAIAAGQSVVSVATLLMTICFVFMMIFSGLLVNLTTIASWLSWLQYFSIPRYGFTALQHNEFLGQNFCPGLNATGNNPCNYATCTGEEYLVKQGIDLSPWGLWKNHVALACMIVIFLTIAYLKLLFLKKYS

Take `O=NN(c1ccccc1)c1ccccc1`: the compound was classed as inactive in assay [1], in [2], in assay [4], in [5], in [6] and in assay [7]. Further, the result in [8], in assay [9], in [10], in assay [11], in [12] and in assay [14] was inactive. In assay [15], the outcome was inactive. Besides, the AC50 was 78.8 µM (active) in [3], 82.7 µM (active) in assay [13], 50 µM (active) with BCL2L11 (gene 10018) and 76.1 µM (active) in [16].
Regarding `Clc1ccc(Cl)cc1`, the compound was classed as inactive in [1], in assay [2], in [3], in [4], in assay [5] and in [6]. Further, the result in assay [7], in assay [8], in [9], in assay [10], in assay [11] and in assay [12] was inactive. The result (in assay [13]; in [14]; in assay [15]; in [17]; in assay [18]; with BCL2L11 (gene 10018)) was inactive. In [16], the call was inactive.
Turning to `Cc1ccccc1CO[C@@H]1C[C@@]2(C(C)C)CC[C@]1(C)O2`, the compound was called inactive in assay [1], in assay [2], in assay [3], in assay [4], in [6] and in [7]. Besides, the call in [8], in assay [10], in [11], in [12], in assay [13] and in assay [14] was inactive. Also, the outcome (in assay [15]; in assay [18]; in the assay with BCL2L11 (gene 10018); in [16]) was inactive. Further, the AC50 is 35 µM (active) in assay [19], 50 µM (active) in assay [5] and 75.1 µM (active) in assay [9].
